DAX1 inh-1 – inhibitors of DAX1 repression of SF-1 activated StAR promoter; inhibition, % at 6.8 µM; 370,000 tested, 1.1% active; HEK293T StAR-luciferase reporter, SF-1/DAX-1 repression relief;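 active = inhibition above the mean over all tested compounds plus 3 SD, cut at about 3.6% in these data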;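 also: 0% = DAX-1 cells with DMSO and 100% = cells lacking DAX-1 with DMSO; higher inhibition means more luminescence from relief of DAX-1 repression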
Wee1 stabilizer – inhibitors of human Wee1 degradation. HeLa Luc-Wee1K328M stability, luciferase luminescence; 100% = proteasome inhibitor MG132 effect. reporter increase, % at 5 µM. 220,000 tested, 1.2% active. AID 1321;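 active = activation above the mean of all tested compounds plus 3 SD, set per screening run, cut at about 8.8% in these data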;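 also: cells exposed to compound for 20 h before luminescence read; 0% = DMSO alone and 100% = MG132 at 30 µM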
DAX1 inh-2 – NR0B1 (DAX1) inhibition; inhibition, % at 6.75 µM; P51843; HEK293 Gal4-DAX1 luciferase reporter, luminescence; 340,000 tested, 0.99% active;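 active = inhibition above the mean over all tested compounds plus 3 SD, cut at about 4.2% in these data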;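 also: 0% = DAX1-transfected cells with DMSO and 100% = empty-vector control cells with DMSO; inhibition shows as a rise in luminescence from relieved DAX1 repression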
Target sequence (P51843 207-470 limits assumed): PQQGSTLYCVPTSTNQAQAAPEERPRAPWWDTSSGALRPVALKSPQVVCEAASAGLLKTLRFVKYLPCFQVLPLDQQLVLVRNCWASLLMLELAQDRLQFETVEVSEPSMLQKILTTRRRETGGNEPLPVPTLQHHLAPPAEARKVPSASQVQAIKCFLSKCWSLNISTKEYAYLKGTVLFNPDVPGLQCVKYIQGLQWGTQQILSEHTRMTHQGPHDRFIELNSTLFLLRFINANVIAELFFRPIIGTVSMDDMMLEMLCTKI
hcDAF12 agonist – activates DAF-12 receptor from parasite H. contortus. 370,000 tested, 1.4% active. HEK293 hcDAF-12 lit1-tk-luc reporter, luminescence; 0% DMSO, 100% Δ7-dafachronic acid. activation, % at 6.8 µM. AID 652067;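 active = activation above the mean of all tested compounds plus 3 SD, cut at about 5.5% in these data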;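 also: 100% = response to 3 µM Δ7-dafachronic acid high control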
ssDAF-12 act – S. stercoralis DAF-12 activation, primary screen | HEK293 ssDAF-12/GRIP1 lit1-tk-luc reporter, luminescence; % of 3 µM dafachronic acid response | activation, % at 6.8 µM | 370,000 tested, 1% active;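 active = activation above the mean over all tested compounds plus 3 SD, cut at about 0.9% in these data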;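 also: 0% = DMSO-only wells and 100% = 3 µM delta7-dafachronic acid wells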
hgDAF12 agonist – agonists of H. glycines DAF-12 nuclear receptor | HEK293 GAL4-hgDAF12 UAS-luciferase reporter, agonist luminescence; normalized to butyrate control | activation, % at 6.8 µM | 370,000 tested, 1.8% active;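 active = activation above a cutoff set at the mean of all screened compounds plus 3 SD, cut at about 10% in these data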;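 also: 0% = DMSO wells and 100% = sodium butyrate wells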
DAX1 inh confirm – confirmation of human DAX1 (NR0B1) inhibitors. shares compounds with DAX1 inh-1. HEK293T StAR-promoter luciferase reporter, SF-1/DAX-1 repression. inhibition, % at 6.8 µM. 2,400 tested, 87% active. AID 652134;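 active = inhibition above the average of every tested compound plus 3 SD, cut at about 3.8% in these data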;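 also: 0% = DAX-1 cells with DMSO and 100% = no DAX-1 control cells with DMSO; active compounds raise luminescence by relieving repression of the StAR reporter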
Target sequence (P51843 whole entry, looked up): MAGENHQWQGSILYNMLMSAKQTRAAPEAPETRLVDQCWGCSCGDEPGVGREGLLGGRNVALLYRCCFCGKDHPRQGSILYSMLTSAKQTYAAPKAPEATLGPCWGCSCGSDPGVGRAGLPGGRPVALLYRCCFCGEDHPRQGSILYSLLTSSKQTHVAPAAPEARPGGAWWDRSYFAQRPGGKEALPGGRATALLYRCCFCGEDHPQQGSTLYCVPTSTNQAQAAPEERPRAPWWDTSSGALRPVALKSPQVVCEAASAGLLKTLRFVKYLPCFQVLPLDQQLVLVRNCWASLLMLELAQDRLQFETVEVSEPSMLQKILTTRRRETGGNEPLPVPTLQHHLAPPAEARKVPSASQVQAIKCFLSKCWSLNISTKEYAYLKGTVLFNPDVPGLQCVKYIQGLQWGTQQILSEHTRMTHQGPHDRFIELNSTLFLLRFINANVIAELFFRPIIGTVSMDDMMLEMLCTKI
SF1 AF2mut Luc – counter-screen for DAX1 inhibitors: nonselective inhibitors with SF-1 AF2 mutant; 2,400 tested, 78% active; shares compounds with DAX1 inh-1; inhibition, % at 6.8 µM; AID 652136; HEK293 StAR-luciferase, luminescence;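 active = inhibition above the mean of all tested compounds plus 3 SD, cut at about 3% in these data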;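 also: 0% = DAX-1 transfected cells with DMSO and 100% = cells without DAX-1 with DMSO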
LXR ag – counter-screen for hcDAF-12 agonists: agonists of human LXR-beta. 3,400 tested, under 10 active. activation, % at 6.8 µM. HEK293 Gal4-LXR tk-luc reporter, luminescence, 24 h; normalized: DMSO 0%, positive control 100%. AID 743027. shares compounds with hcDAF12 agonist;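 active = mean percent activation of the reporter above a cutoff set as the average over tested compounds plus their standard deviation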
hcDAF12 ag – hcDAF-12 agonism, confirmation assay. 3,400 tested, 61% active. activation, % at 6.8 µM. shares compounds with hcDAF12 agonist. HEK293 hcDAF-12 lit1-tk-luc reporter, luminescence; % of Δ7-dafachronic acid response. AID 743032;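 active = mean activation across triplicate tests above the threshold derived from the earlier primary screen, cut at about 5.5% in these data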;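 also: 0% = DMSO only wells and 100% = 3 µM Δ7-dafachronic acid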
hgDAF12 ag – hgDAF-12 agonism, confirmation assay | activation, % at 6.8 µM | 3,300 tested, 80% active | shares compounds with hgDAF12 agonist | HEK293 GAL4-hgDAF12 luciferase reporter, agonist mode; percent of butyrate response | AID 743050;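 active = mean activation over triplicate wells above the hit cutoff derived from the earlier primary screen, cut at about 11% in these data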;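 also: 0% = DMSO low control and 100% = 2 mM sodium butyrate high control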
LXRb DAF12 ctr – counter-screen for DAF-12 agonists: agonists of human LXR-beta | shares compounds with hgDAF12 agonist | activation, % at 6.8 µM | 3,300 tested, under 10 active | AID 743051 | HEK293 Gal4-LXR luciferase reporter, 24 h;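 active = mean activation of the triplicate above a set limit carried over from the primary screen, none filed active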
* marks the source's active call; other numbers are inactive results; / = no result shown. Rows were chosen to be rich in hits. Some 4.6% of all compounds tested hit in one or more screens of this group.

SMILES	DAX1 inh-1	Wee1 stabilizer	DAX1 inh-2	hcDAF12 agonist	ssDAF-12 act	hgDAF12 agonist	DAX1 inh confirm	SF1 AF2mut Luc	LXR ag	hcDAF12 ag	hgDAF12 ag	LXRb DAF12 ctr
Cc1sc(NC(=O)c2cccs2)nc1-c1ccccc1	-0.1	0.3	-0.5	-1.1	-1.6	2.4	/	/	/	/	/	/
COC(=O)[C@]12C[C@H](CC(=O)NCCCCc3ccccc3)C(=O)N(CCc3ccc(OC)c(OC)c3)C1=C[C@H](C(C)(C)C)O[C@@H]2C	-1.4	/	/	-1.5	-1.1	-4.8	/	/	/	/	/	/
O=C1CCC(C(=O)Nc2ccc(Cl)cc2)N1 (centres undefined)	0.0	/	-0.1	0.6	-1.1	4.9	/	/	/	/	/	/
N#CCOc1nc(N2CCCC2)nc(N2CCCC2)n1	0.2	0.9	-0.9	-1.2	-0.9	-1.9	/	/	/	/	/	/
N/C(=N\OC(=O)c1ccccc1Cl)c1ccncc1	5.6*	2.4	-0.2	6.2*	0.5	14.2*	6.8*	5.3*	/	/	13.2*	0.8
CCOC(=O)[C@]12CCCC=C1N(Cc1ccco1)C(=O)[C@H](CC(=O)N1CCOCC1)C2	-0.5	/	/	0.1	-0.6	4.5	/	/	/	/	/	/
O=C(NC1=NCCS1)c1cccc(OC(F)F)c1	5.0*	10.7*	4.8*	1.5	0.0	16.0*	13.8*	9.6*	/	/	14.1*	0.7
CO/N=C/C(NC(=O)c1ccc(C(F)(F)F)cc1)C(=O)OC (centres undefined)	1.4	2.5	-1.0	-1.7	-0.8	-1.6	/	/	/	/	/	/
O=S(=O)(c1ccc2nc(Cc3ccccc3)[nH]c2c1)N1CCOCC1	0.7	0.6	-0.5	-1.5	-1.2	-0.1	/	/	/	/	/	/
Cc1nc(Nc2ccc(C(=O)O)cc2)sc1-c1ccccc1	5.5*	4.6	0.8	10.4*	2.6*	16.6*	2.7	0.3	1.5	7.2*	10.0	0.7
Cc1cccc(NC(=O)c2cnc3ccccn3c2=O)c1	7.7*	-0.1	0.9	8.8*	0.5	22.4*	10.6*	4.4*	1.6	6.1*	16.6*	1.2
COC(=O)N1C[C@H](OCc2ccc3c(c2)OCO3)[C@H]2C[C@@H]1c1ccccc1O2	-0.1	/	/	0.9	-0.9	-3.5	/	/	/	/	/	/
CC(=O)N1C[C@H]2CON(C)[C@H]2C[C@H]1c1ccc(-c2cccnc2)cc1	-0.6	/	1.8	-0.1	-0.6	-0.4	/	/	/	/	/	/
CCCOC(=O)Nc1ccc(N2CCCCC2)cc1	5.3*	5.0	1.2	4.5	0.8	14.9*	16.1*	5.8*	/	/	14.2*	0.9
CS(=O)(=O)c1ccc(C(=O)N2CCN(S(=O)(=O)c3ccc(C4CCCCC4)cc3)CC2)cc1	-1.1	/	-0.1	1.7	-1.6	-2.0	/	/	/	/	/	/
Cc1ccn2c(Cc3ccccc3)c(-c3ccc(Br)cc3)nc2c1	8.4*	/	1.6	1.3	0.0	16.9*	5.3*	0.8	/	/	2.0	0.2
O=C(c1ccccc1)n1ccc(-c2cnc(-c3ccccc3)s2)n1	4.9*	6.0	0.6	7.7*	1.0*	18.2*	13.0*	5.6*	1.5	7.1*	19.6*	1.2
N/C(=N\OC(=O)/C=C/c1ccccc1Cl)c1ccncc1	9.2*	7.5	1.9	6.8*	0.0	21.3*	11.0*	6.3*	1.4	4.3	16.4*	0.8
Cc1ccc(-c2nc(Nc3ccccc3)n[nH]2)cc1	6.2*	0.1	2.4	12.2*	1.4*	14.4*	23.0*	11.4*	1.9	13.1*	21.7*	1.3
CC1CCN(S(=O)(=O)CCNC(=O)c2ccc(F)cc2)CC1	0.2	/	-1.1	0.9	-1.0	1.0	/	/	/	/	/	/
CCCc1cc2c(cc1N(C)S(=O)(=O)c1ccccc1)OCO2	-0.8	/	-2.0	-1.1	-1.4	-1.3	/	/	/	/	/	/
CC(=O)c1ccc(OCc2cc(C(=O)NCCN3CCCC(O)C3)no2)cc1 (centres undefined)	-0.8	/	-0.7	-0.8	-0.9	-0.3	/	/	/	/	/	/
O=c1c2ccccc2nnn1CCc1ccccc1	10.0*	/	4.0	7.1*	0.3	15.8*	11.8*	6.4*	1.6	7.8*	15.2*	0.8
Cc1ccc2oc(-c3cccc(N)c3)nc2c1	6.4*	-3.1	0.2	13.6*	2.5*	23.4*	16.4*	8.2*	1.2	10.2*	22.9*	1.0
O=C(Nc1nc(-c2ccc3c(c2)OCCO3)cs1)c1ccco1	12.4*	/	1.1	10.0*	0.7	14.2*	11.3*	7.0*	1.4	3.7	16.6*	0.6
SMILES	DAX1 inh-1	Wee1 stabilizer	DAX1 inh-2	hcDAF12 agonist	ssDAF-12 act	hgDAF12 agonist	DAX1 inh confirm	SF1 AF2mut Luc	LXR ag	hcDAF12 ag	hgDAF12 ag	LXRb DAF12 ctr
Cc1nn(S(=O)(=O)c2ccc(Br)cc2)c(C)c1S(=O)(=O)N1CCOCC1	-0.4	/	0.1	-0.9	0.0	-0.1	/	/	/	/	/	/
COc1cc2sc3ccc(-c4ccc(N(C)C)nc4)cc3c(=O)c2cc1OC	-0.2	/	/	-0.2	-0.3	7.8	/	/	/	/	/	/
Cc1ccc(O)c(C(=O)CC(=O)c2ccccc2Cl)c1	5.0*	2.7	5.3*	3.3	-0.2	22.5*	-0.1	1.6	/	/	4.7	0.2
C/C(=N\Nc1nccnc1Cl)c1ccc(F)cc1	9.6*	-2.2	2.1	4.3	1.5*	20.1*	6.5*	4.2*	/	/	11.2*	0.4
COc1cccc(N=c2oc3ccc(OC)cc3cc2-c2nc3ccccc3[nH]2)c1	4.7*	1.4	2.3	15.4*	3.6*	16.1*	-1.1	-2.0	0.1	6.3*	6.7	0.4
CC1(Oc2ccc(Cl)cc2)CCN(Cc2ccc(-c3ccccn3)cc2)C1 (centres undefined)	1.5	/	/	0.9	-1.4	-0.8	/	/	/	/	/	/
COC(=O)c1cc(COC(=O)CNC(=O)c2ccc(Br)cc2)oc1C	-0.5	/	1.0	-0.8	-0.8	2.8	/	/	/	/	/	/
COc1cc(OC)c2c(=O)cc(-c3ccccc3)oc2c1	4.7*	-1.5	3.6	2.8	-0.5	15.7*	4.7*	0.7	/	/	8.9	0.4
O=C(Nc1ccc2c(c1)OCCO2)c1c(F)cccc1F	/	2.2	1.6	/	/	/	/	/	/	/	/	/
